HT1080NT lethal – kills 2HG-producing HT-1080-NT fibrosarcoma cells; HT-1080-NT fibrosarcoma viability, CellTiter-Glo ATP luminescence, 48 h; Potency, µM (titrated, usually from 46.1 µM), inactives show top-dose activity, negative = less viability, usual class: cytotoxic; actives 1.6% (n = 360,000);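 note: NT is the 2HG producing partner of a matched IDH1 knockdown line; potency is the fitted concentration of half-maximal effect; 0% = DMSO-treated cells and -100% = media-only wells without cells; nearly all actives have a fitted effect of over 55% in size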
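HT-1080-NT fibrosarcoma cells (2HG-overproducing), 750 cells/well in RPMI with 5% FBS, dosed after 2 h and incubated 48 h at 37C. CellTiter-Glo luminescence normalized to DMSO and no-cell wells; concentration-response curves fitted and classed.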
HT1080 IDH1KD tx – kills HT-1080 cells with IDH1 knockdown. AID 686971. actives 2% (n = 360,000). HT-1080 IDH1 knockdown viability, ATP luminescence, 48 h. Potency, µM (series often up to 46.1 µM), for the others: at the highest dose activity, negative = toxicity, hits mostly cytotoxic;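 note: potency is the fitted concentration of half-maximal effect; 0% = DMSO wells and -100% = cell-free medium wells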
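% activity derives from luminescence (CellTiter-Glo), normalised to DMSO and no-cell wells. HT-1080-IDH1KD cells, 750/well, had 48 h compound exposure at 37 °C.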
TDP1 cell CPT – growth inhibition of DT40 Tdp1-/-;hTDP1 cells with camptothecin (screen for TDP1 inhibitors); chicken DT40 Tdp1-/-;hTDP1 cells + 20 nM CPT, ATP luminescence, 48 h; Potency, µM (top dose mostly 46.2 µM), for inactives: at the top dose activity change, negative = growth inhibition, most hits filed as inhibitors; actives 12% (n = 420,000); note: potency is the fitted concentration of half-maximal effect; nearly all actives have a fitted effect of over 55% in size
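Cell growth measured by CellTiter-Glo luminescence after a minimum 48 h, 37 C compound exposure with 20 nM CPT in Tdp1-knockout DT40 cells stably expressing hTDP1, seeded 400/well; qHTS titration format.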
IL-1B inflam inh – blocks inflammasome-driven IL-1 beta release; THP-1 LPS/ATP IL-1B secretion, AlphaLISA, 16 h; hits give low values; activity change, % at 57.5 µM; actives 4.7% (n = 360,000); AID 743279; in the data active = activity change below about -50%; inconclusive = mostly about -30% to -49%
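Secreted IL-1B measured by AlphaLISA bead assay after 16 h compound exposure of THP-1 cells; compounds (final up to 57.5 uM) added 1 h before LPS (250 ng/mL) and ATP (1.25 mM) stimulation; lower signal means less secretion.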
DT40 TDP1 no CPT – qHTS for Inhibitors of human tyrosyl-DNA phosphodiesterase 1 (TDP1): qHTS in cells in absence of CPT. DT40 Tdp1-/- hTDP1 cells, no CPT, ATP luminescence, 48 h. Potency, µM (titrated, usually from 46.2 µM), inactives show at the highest dose activity change, negative = growth inhibition, actives largely listed as inhibitors. actives 15% (n = 420,000); note: potency is the fitted concentration of half-maximal effect; nearly all actives have a fitted effect of over 55% in size
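Stably hTDP1-transfected Tdp1-null chicken DT40 cells were treated with library compounds minus camptothecin and grown for at least 48 hr at 37 °C, after which cellular ATP was quantified by luminescence.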
uPA surface inh – blocks generation of uPA at the cell surface; cell surface uPA generation assay, qHTS; Potency, µM (top dose mostly 38.3 µM), for inactives: at the highest dose activity change, negative = inhibition, hits mostly inhibitors; actives 0.31% (n = 330,000); active = well fitted inhibition curve with a large enough effect; inconclusive = small, poorly fitted or top-dose-only effect; inactive = no such curve, though single readings can be large or run the other way; tested in mouse RAW 264.7 cells; note: potency is the fitted concentration of half-maximal effect; nearly all actives have a fitted effect of over 55% in size
An asterisk follows results filed as active; i = inactive; ? = inconclusive; / = no result shown. Rows were chosen to be rich in hits. Some 19% of all compounds tested hit in one or more screens of this group. Unless noted, calls come from the whole dose curve; as a rule, active = well fitted curve in the direction sought with a large enough effect; inconclusive = small, poorly fitted or top-dose-only effect, or another doubt; inactive = no such curve, though single readings can be large; an effect the other way counts as inactive or inconclusive. Unless noted, % is set by controls: 0 for no effect and ±100 for the full control effect.

SMILES	HT1080NT lethal	HT1080 IDH1KD tx	TDP1 cell CPT	IL-1B inflam inh	DT40 TDP1 no CPT	uPA surface inh
COc1ccc(/C(C)=N/NC(=O)c2cccc(S(=O)(=O)N3CCCC3)c2)c(O)c1	?	?	5.17µM*	115.4	2.91µM*	-14.5%
NCCNc1ccc(C(=O)N2c3ccccc3Sc3ccccc32)cc1[N+](=O)[O-]	?	16.4µM*	18.4µM*	-92.2*	18.4µM*	-7.6%
O=C(C1CC(=O)N(C2CCCCC2)C1)N1CCN(c2cccc(C(F)(F)F)c2)CC1 (stereo not given)	-2.7%	-2.9%	16.4µM*	-4.6	?	-9.4%
COc1ccc(-c2nc3ccc(Cl)cn3c2Cc2cccc(Cl)c2)cc1OC	-19.4%	-15.0%	?	-17.6	?	/
CC(C)(CNC(=O)c1ccc(NS(=O)(=O)c2ccc(F)cc2)cc1)N1CCOCC1	0.6%	-4.1%	6.8%	-0.7	2.8%	-5.7%
O=c1[nH]c2ccc(Cl)cc2c(-c2ccccc2)c1N1CCOCC1	-1.7%	0.5%	-22.0%	0.3	-6.2%	-4.0%
COc1ccc(OC)c(NS(=O)(=O)c2ccc3c(c2)CCCN3C(=O)C2CCC2)c1	/	/	23.1µM*	/	?	/
O=CNc1cc(-c2cccc(F)c2)cn2c(-c3ccc(F)c(Cl)c3)cnc12	-11.2%	?	23.1µM*	0.0	11.6µM*	/
OC(CNC1CCCc2ccccc21)COc1c(Cl)cccc1Cl (stereo not given)	-20.2%	?	?	-101.1*	?	13.1%
O=C(/C=C/c1ccccc1F)c1cccc([N+](=O)[O-])c1	-13.3%	-24.7%	?	-9.1	20.6µM*	-12.1%
O=C(CSc1nc(-c2cccs2)nc2cc(=O)[nH]n12)Nc1cccc(C(F)(F)F)c1	/	/	7.6%	/	1.8%	/
O=C1/C(=C/c2ccc(O)cc2)SC(=S)N1Cc1cccnc1	4.3%	13.4%	-23.7%	-12.2	-16.8%	0.3%
Cc1ccccc1-c1nnc(SCC(=O)N2CCCC2)o1	19.3%	12.0%	-6.3%	-4.4	-9.2%	-0.3%
O=C(CN1C(=O)NC2(CCCC2)C1=O)OCc1c(F)cccc1Cl	-2.6%	13.8%	-11.3%	-1.3	-16.5%	-1.1%
Cn1c(SCc2ccc(Br)cc2)nc2ccccc2c1=O	-27.2%	-25.0%	?	-1.0	11.6µM*	0.0%
O=C(CSc1nc2ccccc2s1)Nc1cc(S(=O)(=O)N2CCOCC2)ccc1O	1.6%	2.2%	-29.1%	19.9	-26.3%	11.2%
COc1ccccc1CCNC(=O)C(=O)NCC(c1ccco1)S(=O)(=O)c1ccc(F)cc1 (stereo not given)	/	/	16.4µM*	/	?	/
COCCN(CCOC)c1ncc(Cl)c(C(=O)c2c(C)cc3ccccn23)n1	8.0%	4.5%	?	-6.8	20.6µM*	1.3%
O=C(Cn1c(NCCCO)nc2ccccc21)c1ccc([N+](=O)[O-])cc1	0.2%	5.9%	?	-7.1	0.2%	-2.8%
COCCNC(=O)C1=CC(c2ccc3c(c2)OCO3)=NS(=O)(=O)N1C	/	/	0.0%	/	-16.3%	/
CCS(=O)(=O)c1ncc(CO)n1CCc1ccccc1	0.7%	10.5%	6.2%	10.0	15.2%	3.5%
COCCNc1nc(Nc2ccc(C(=O)OC)cc2)c2sccc2n1	-25.2%	?	11.6µM*	19.4	16.4µM*	/
O=C(NCCc1ccccc1)c1ccco1	17.0%	18.5%	4.8%	4.9	1.4%	-7.6%
CN(C)c1ccc(N=Nc2ccccc2C(=O)OCC(=O)NCC2CCCCC2)cc1	-1.8%	-12.5%	?	?	20.6µM*	-9.9%
Cc1ccc(CNC(=O)C(=O)NCC(c2ccco2)S(=O)(=O)c2ccccc2)cc1 (stereo not given)	/	/	-4.6%	/	-4.1%	/
SMILES	HT1080NT lethal	HT1080 IDH1KD tx	TDP1 cell CPT	IL-1B inflam inh	DT40 TDP1 no CPT	uPA surface inh
c1ccc2c(c1)nc(Nc1ccc3c(c1)OCO3)c1nnnn12	-29.7%	?	?	-11.6	16.4µM*	-4.7%
CCOc1ccccc1C(=O)N1CCC(c2nc3ccccc3o2)CC1	/	/	?	/	20.6µM*	/
CC(=O)c1ccc(OCc2cc(C(=O)N(C)C(C)c3ccon3)no2)cc1 (stereo not given)	-5.4%	-6.5%	?	-6.8	18.4µM*	4.2%
COc1cccc(N2C(=O)C3CCCN3C2=S)c1 (stereo not given)	-19.4%	4.2%	-20.9%	-13.1	?	-8.2%
COc1ccccc1NC(=O)c1cccc2c(Br)cccc12	-3.2%	-0.7%	-27.7%	9.2	?	-16.5%
COCCNc1nc(Oc2ccc(NC(C)=O)cc2)c2sc(-c3ccccc3)cc2n1	?	-6.1%	?	?	?	/
Cc1ccc(S(=O)(=O)/C=C/C#N)cc1	/	/	1.3µM*	/	0.651µM*	/
COc1ccc(C(=O)/C=C/c2ccc(O)cc2)c2c1CC(O)C(C)(C)O2 (stereo not given)	-1.8%	-2.6%	?	-92.5*	16.4µM*	-27.7%
CC1(Cc2ccccc2OC(F)(F)F)C(=O)Nc2cc(-c3ccccc3Cl)ccc21 (stereo not given)	?	?	?	-14.9	?	/
COC(=O)c1ccccc1NC(=O)c1nc(-c2ccc(Cl)cc2)n2c1CCCCC2	/	/	-16.4%	/	?	/
O=C1N=C(N2CCN(Cc3ccccc3)CC2)S/C1=C/c1cccs1	0.4%	14.1%	-17.5%	/	11.6µM*	5.6%
COC(=O)c1ccc2cc(OC)cc([N+](=O)[O-])c2n1	2.1%	-1.6%	-17.0%	9.2	-16.5%	-0.8%
Cc1ccc(NC(=O)CCn2nc(C)c3c(C)n(-c4ccccc4)nc3c2=O)cc1Cl	/	/	-11.5%	/	-8.0%	/
CCOc1ccccc1NC(=O)Cn1ccn(Cc2ccc(C)cc2)c(=O)c1=O	/	/	-7.1%	/	-13.7%	/
CCc1nc2c(OCc3cc(Cl)cc(Cl)c3)cccn2c1N(C)C(=O)CC(C)C	?	?	25.9µM*	-28.1	?	/
COc1ccc(C)cc1N(CC(=O)Nc1ccc(S(=O)(=O)N2CCCC2)cc1)S(C)(=O)=O	5.0%	4.8%	-11.9%	-1.3	-20.2%	2.8%
COc1cc(CN(C(=O)COc2ccc(Br)cc2)c2ccccn2)cc(OC)c1OC	/	/	16.4µM*	/	16.4µM*	/
CSCCC(NC(=O)COc1ccccc1)C(=O)NCCOc1ccccc1 (stereo not given)	17.2%	0.0%	-9.7%	-4.0	?	-4.4%
Cc1ccc(CSc2nnc3[nH]c(=O)cc(-c4ccccc4)n23)cc1	/	/	3.4%	/	-5.6%	/
O=C(Nc1ccc(S(=O)(=O)N2CCCC2)cc1)c1ccc(Br)o1	-11.6%	-0.1%	-11.2%	-27.7	?	1.8%
CCOC(=O)c1c(C)[nH]c(C)c1S(=O)(=O)N1CCC(C(=O)N2CCN(c3cccc(C)c3C)CC2)CC1	/	/	18.4µM*	/	?	/
CN1CCN(c2ccc(S(=O)(=O)N3CCCCC3)cc2NC(=O)COc2cccc(Cl)c2)CC1	-5.0%	-2.2%	?	-52.3*	?	?
O=C1c2[nH]nc(-c3ccccc3)c2C(c2ccccc2)N1c1cccc(C(F)(F)F)c1 (stereo not given)	/	/	11.6µM*	/	16.4µM*	/

Screens: PubChem, National Center for Advancing Translational Sciences (NCATS)
